SMILES strings stand for the structures. About 79,000 compounds went through this panel and 15% of them were active in at least one assay; those are over-represented in the sample as a whole. Values without a mark were called inactive. No stated cut-off is given here; in the data, active means growth inhibition above about 70%; inactive means the rest.

Here are results for 18 compounds from PubChem BioAssay (NCI).

A short description of the assay: NCI Yeast Anticancer Drug Screen. Data for the rad50 strain (AID 155).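 Further: 0% = growth of vehicle-only cultures of the same strain.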 The following applies: S. cerevisiae rad50 strain growth inhibition; at 50.0 µM; hits give high values. In outline: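 Relative growth inhibition (compound vs vehicle) was measured in yeast with a defined repair-gene alteration.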
Regarding `COc1ccc2cc1Oc1ccc(cc1)CC1=NCCc3cc(OC)c(OC)c(c31)Oc1cc3c(cc1OC)CCN(C)C3C2` (stereo not drawn), the growth inhibition is -8.75%.

For `C=C(Br)CNC(=O)Nc1ccccn1`, the growth inhibition was -10.2%.

With `c1csc(-c2cc(-c3cccs3)c(-c3ccsc3)s2)c1`, the growth inhibition is -46.8%.

In the case of `O=C1NC(N(Cc2ccccc2)Cc2ccccc2)=NC1(c1ccccc1)c1ccccc1`, the growth inhibition is 16.2%.

In the case of `CCNC(=O)Oc1cccc(NC(=O)CC)c1`, the growth inhibition was 3.2%.

As to `N#Cc1nc(CC(=O)c2ccccc2Cl)c(CC(=O)c2ccccc2Cl)nc1C#N`, the growth inhibition was 22.4%.

Take `N#C[C@H](c1nc2ccccc2[nH]1)c1nc2ccccc2nc1Cl`: the growth inhibition was 5.5%.

For the compound `CC(=O)NOCC1NC(=O)C(CONC(C)=O)NC1=O` (stereo not drawn), the growth inhibition was 14%.

Consider `CCOC(=O)C(O)C(O)C(O)C(O)C(=O)OCC` (stereo not drawn), for which the growth inhibition is 5.6%.

Regarding `CC(C)OC(=S)Nc1ccc(Cl)c(COC(C)(C)C)c1`, the growth inhibition is -5.8%.

On to `CC1(C)CSC(C)(C)C(=O)N1`, for which the growth inhibition was 4.9%.

Turning to `O=C(O)c1[nH]c(=O)[nH]c(=O)c1C(=O)O`, the growth inhibition was -20.6%.

Take `NC(=S)N/N=C1/CC(=O)N(c2ccccc2)C1c1ccccc1` (stereo not drawn): the growth inhibition is 32.6%.

`CCN1c2ccccc2CC(C#N)(CCN(C)C)c2ccccc21` (stereo not drawn): the growth inhibition was 1.5%.

As for `Cc1cnc2c(N)nc(-c3ccccc3)nc2n1`, the growth inhibition was 8.55%.

On to `C=COC(=O)N1CCCCC1`, for which the growth inhibition was -5.75%.

For `O=C1CN(c2ccccc2)C(=O)CN1/N=C/c1ccc(O)c(O)c1`, the growth inhibition was -35.2%.

On to `CC1CC2C3(C1)CC(C(=O)OC3=O)C2(C)C` (stereo not drawn), for which the growth inhibition is -3.4%.
